Assay results taken from PubChem BioAssay.
The source made the active and inactive calls.

Key:
Albumin (Bos taurus) = Albumin (Bos taurus) (UniProt P02769); experiment: bovine serum albumin binders on microarray, profiling panel, artefact control for SMM control protein annotation, biochemical, small-molecule microarray, Alexa647 label, 635/667 nm fluorescence (AID 1118); settings: BSA-A647 binding, fluorescence 635 nm, higher = more signal;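 note: score merges 667 nm emission intensity and signal-to-noise per printed compound spot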
Sequence of Albumin (Bos taurus) (P02769 whole entry, looked up): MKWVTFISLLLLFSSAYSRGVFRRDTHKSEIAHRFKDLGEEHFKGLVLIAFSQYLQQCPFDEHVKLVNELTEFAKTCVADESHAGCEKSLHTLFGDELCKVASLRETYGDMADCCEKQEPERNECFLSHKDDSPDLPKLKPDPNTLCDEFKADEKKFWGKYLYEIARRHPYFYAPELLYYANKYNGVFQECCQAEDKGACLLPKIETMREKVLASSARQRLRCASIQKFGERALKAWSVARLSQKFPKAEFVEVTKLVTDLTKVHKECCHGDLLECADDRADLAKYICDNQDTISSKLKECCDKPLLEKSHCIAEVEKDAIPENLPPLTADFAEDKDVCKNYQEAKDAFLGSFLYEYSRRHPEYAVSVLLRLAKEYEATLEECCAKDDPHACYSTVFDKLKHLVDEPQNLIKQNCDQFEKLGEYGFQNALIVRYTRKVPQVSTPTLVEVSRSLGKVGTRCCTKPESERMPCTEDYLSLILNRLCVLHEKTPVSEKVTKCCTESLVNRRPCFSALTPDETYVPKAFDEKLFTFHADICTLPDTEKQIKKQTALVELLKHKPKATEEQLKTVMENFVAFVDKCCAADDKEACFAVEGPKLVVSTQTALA

[1] = small-molecule microarray binders of probe aXIP, primary screen, biochemical, NeuroSMM set, 635/667 nm fluorescence (AID 1119); settings: higher = more signal, called active from +8 up or from −8 down;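 note: probe is the protein aXip251-270 applied at 1 µg/mL to compound-printed slides; binding of probe to printed compounds measured as 667 nm fluorescence plus signal to noise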
[2] = small-molecule binders of probe aNOTCH3, primary screen, biochemical, small-molecule microarray, 635/667 nm fluorescence (AID 1120); settings: higher = more signal;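 note: probe is a biotin-tagged antibody raised against NOTCH3 rather than NOTCH3 protein; score merges spot fluorescence near 667 nm with spot signal to noise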
[3] = small-molecule binders of probe aNOTCH2, primary screen, biochemical, small-molecule microarray, 635/667 nm fluorescence (AID 1121); settings: higher = more signal;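 note: score merges feature fluorescence read at 667 nm with its signal to noise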
[4] = target: Carbonic anhydrase 2 (Homo sapiens) (UniProt P00918); experiment: CAII small-molecule binders, profiling panel, biochemical, small-molecule microarray, Alexa647-labelled CAII (AID 1122); settings: CAII-A647 binding fluorescence, higher = more signal
[5] = COS7 lysate on small-molecule microarray, probe aHis, 635 nm (AID 1123); settings: COS7 cell lysate, fluorescence, higher = more signal;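 note: z-score combines 667nm fluorescence intensity with signal-to-noise per printed compound spot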
[6] = compound binding in COS7 lysate, probe aLAP1, primary screen, cell lysate, small-molecule microarray (AID 1124); settings: probe aLAP1, fluorescence, higher = more signal;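 note: lysate comes from COS7 cells expressing LAP1 and is applied at 0.3 µg/mL; score merges spot fluorescence near 667 nm with signal-to-noise over triplicate slides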
Sam68 (KHDRBS1) = experiment: Sam68 small-molecule binders, primary screen, biochemical, small-molecule microarray, 635 nm fluorescence (AID 1125); settings: small-molecule microarray binding, higher = more signal;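 note: score merges 667 nm channel intensity with signal to noise over triplicate slides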
[7] = system: Chordin-like protein 2 (CHRDL2); experiment: CHRDL2 small-molecule binders, primary screen, biochemical, small-molecule microarray, 635 nm fluorescence (AID 1126); settings: small-molecule microarray binding, fluorescence 635 nm; higher = more signal;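 note: printed compound slides probed with Chrdl2 protein at 4 µg/mL for 1 h at 4 C; score merges 667 nm emission intensity with signal to noise over three replicate slides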
[8] = target: Concanavalin-A (Canavalia ensiformis) (UniProt P02866); experiment: ConA small-molecule binders, primary screen, artefact control for SMM control protein annotation, biochemical, small-molecule microarray, Alexa647 label, 635 nm (AID 1127); settings: ConA-A647 binding fluorescence, higher = more signal;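 note: z combines 667 nm emission intensity with signal-to-noise across three replicate slides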
Sequence of Concanavalin-A (Canavalia ensiformis) (P02866 whole entry, looked up): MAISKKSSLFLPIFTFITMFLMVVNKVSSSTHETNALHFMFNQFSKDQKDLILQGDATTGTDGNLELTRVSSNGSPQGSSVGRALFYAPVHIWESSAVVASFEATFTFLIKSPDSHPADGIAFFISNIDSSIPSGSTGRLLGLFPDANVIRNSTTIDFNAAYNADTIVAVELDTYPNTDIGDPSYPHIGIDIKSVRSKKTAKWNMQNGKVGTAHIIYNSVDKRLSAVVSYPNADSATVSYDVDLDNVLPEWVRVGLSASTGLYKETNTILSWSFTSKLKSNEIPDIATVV

SMILES | composite z-score (Albumin (Bos taurus)) | composite Z-score [1] | composite z-score [2] | composite z-score [3] | composite z-score [4] | composite z-score [5] | composite z-score [6] | composite z-score (Sam68 (KHDRBS1)) | composite z-score [7] | composite z-score [8]
COCCOC(=O)N1C(=O)[C@@]2(c3cc(C#CC4=CCCCC4)ccc31)[C@H](C(N)=O)[C@H]1C(=O)O[C@H](c3ccccc3)[C@H](c3ccccc3)N1[C@@H]2c1ccc(OCCO)cc1 | 0.588 | 0.362 (inactive) | -0.315 | -0.259 | 0.348 | 0.763 | 0.481 | 1.3 | 0.0151 | 0.459
CN(C)C(=O)[C@@]1(Cc2ccccc2)N=C(c2ccc(OCCCO)cc2)O[C@H]1c1ccccc1N=[N+]=[N-] | 0.952 | -0.0707 (inactive) | 0.516 | -0.0422 | 0.765 | 2.88 | 0.935 | 1.29 | 0.152 | 1.13
CO[C@H]1O[C@H](CO)[C@@H](OC(=O)Nc2ccc(Br)cc2)[C@H](OC(=O)c2cc3ccccc3[nH]2)[C@H]1OC(=O)c1cc2ccccc2[nH]1 | 0.93 | 0.907 (inactive) | -0.04 | -0.101 | 0.386 | 1.25 | 0.451 | 1.33 | 0.283 | 1.14
[N-]=[N+]=NCc1ccccc1C[C@@]1(C(=O)NCC(O)CO)N=C(c2ccc(OCCCO)cc2)O[C@@H]1c1ccccc1N=[N+]=[N-] (stereo not given in full) | 0.987 | 1.26 (inactive) | 0.318 | -0.0814 | 0.69 | 3.14 | 0.791 | 1.31 | -0.655 | 1.1
C=C(COC)/C(=C/C[C@H](OC(=O)c1ccncc1)c1ccc(OCCO)cc1)c1cnc2ccccc2c1 | 0.808 | 0.914 (inactive) | 0.227 | -0.0389 | 0.86 | 1.46 | 0.334 | 1.29 | 1.26 | 1.17
CCCC[C@@H]1C[C@H]1[C@@H](NC(=O)c1ccco1)c1ccc(C(=O)OC)cc1 | 0.623 | 0.224 (inactive) | -0.0967 | -0.11 | 0.39 | 0.792 | 0.187 | 0.0166 | 0.0374 | -0.112
COc1ccc(C(=O)Nc2ccc(CN3C(=O)[C@@]4(O[C@@H](CC(=O)N5CCC[C@H]5CO)[C@H]([Si](C)(C)c5ccc(OC)cc5)[C@H]4C)c4ccccc43)cc2)cc1 | 0.042 | 0.277 (inactive) | -0.0219 | -0.0389 | 0.51 | 1.78 | 0.045 | 1.31 | 0.989 | 1.08
CCOC(=O)C=Cc1cc([N+](=O)[O-])ccc1O | -0.307 | -0.26 (inactive) | 0.0209 | -0.0162 | 0.802 | 0.751 | 0.422 | 0.471 | -1.26 | -0.0123
COCC(=C=CC[C@@H](O)c1ccccc1OCCO)C[C@@H](O)c1cc(Cl)cc(Cl)c1O | 0.641 | 0.103 (inactive) | 0.129 | -0.14 | 0.38 | 1.24 | 0.822 | 1.3 | 0.476 | 1.08
COCCOC(=O)N1C(=O)[C@@]2(c3ccccc31)[C@H](c1ccccc1OCCO)N1[C@H](c3ccccc3)[C@H](c3ccccc3)OC(=O)[C@H]1[C@@H]2C(=O)Nc1nc2ccccc2s1 | 0.665 | 0.746 (inactive) | 0.133 | -0.089 | 0.481 | 1.52 | 1.69 | 1.31 | 0.651 | 1.18
COc1cc2c(cc1O)C(C1CC1)N(Cc1cc3c(cc1Br)OCO3)CC2 (stereo not given) | 0.137 | -0.431 (inactive) | -0.318 | -0.0703 | 0.593 | 0.478 | 0.283 | -1.09 | -0.14 | -0.207
Cc1ccc(S[C@]2(C(=O)NCC(C)C)CC(=O)N(Cc3cc(C(F)(F)F)cc(C(F)(F)F)c3)[C@@H]2c2ccc(CO)cc2I)cc1 | 0.0274 | 0.786 (inactive) | -0.188 | -0.0415 | 0.89 | 0.234 | 0.77 | -0.47 | -1.76 | -1.39
O=C1OCCC/C=C\[C@H]2OC34C=CCN(Cn5nnc6ccccc65)C(=O)[C@H]3N(CCO)C(=O)[C@@H]4C12 (stereo not given in full) | 0.926 | 0.605 (inactive) | 0.0004 | -0.0073 | 0.987 | 0.207 | 0.136 | -0.642 | -1.89 | 0.216
O=C1O[C@H](c2ccccc2)[C@H](c2ccccc2)N2[C@H]1[C@@H](C(=O)N1CCN(c3ncccn3)CC1)[C@]1(C(=O)Nc3ccc(C#CC4=CCCCC4)cc31)[C@H]2c1ccc(O)cc1 | 0.444 | -0.239 (inactive) | 0.0533 | -0.0282 | 0.413 | 1.81 | 0.853 | 1.3 | -0.0356 | 0.893
COCCCN1C(=O)[C@@]2(Cc3ccccc31)c1ccccc1C(=O)N(Cc1ccccc1C(F)(F)F)[C@H]2c1ccc(CO)cc1 | -0.857 | 0.225 (inactive) | -0.401 | 0.402 | 0.138 | -0.176 | -0.395 | 1 | 1.09 | 0.961
NCCCCCNC(=O)[C@@H]1C[C@@H]2C(=O)N[C@@H](Cc3ccccc3)C(=O)N2[C@@H]1c1cccc(OCCO)c1 | 0.654 | 0.376 (inactive) | 0.0087 | -0.112 | 0.698 | 1.18 | 0.463 | 0.861 | -0.0335 | 1.05

SMILES | composite z-score (Albumin (Bos taurus)) | composite Z-score [1] | composite z-score [2] | composite z-score [3] | composite z-score [4] | composite z-score [5] | composite z-score [6] | composite z-score (Sam68 (KHDRBS1)) | composite z-score [7] | composite z-score [8]
CC(C)(C)OC(=O)CC[C@]1(C(=O)O)N=C(c2ccc(OCCCO)cc2)O[C@H]1c1ccccc1N=[N+]=[N-] | 0.82 | 0.653 (inactive) | 0.786 | 0.473 | 0.838 | 2.95 | 0.781 | 0.889 | 0.0588 | 0.663
C=CC[C@]1(C(=O)N2CCCCC2)N=C(c2ccc(OCCCO)cc2)O[C@H]1c1ccccc1 | 0.579 | 0.458 (inactive) | 0.748 | 0.429 | 0.63 | 2.04 | 0.488 | 1.31 | 0.238 | 0.387
C=CCNC(=O)[C@H]1[C@@H]2C(=O)O[C@@H](c3ccccc3)[C@@H](c3ccccc3)N2[C@@H](c2ccccc2OCCO)[C@]12C(=O)Nc1ccc(C#CC3=CCCCC3)cc12 | 0.039 | 1.86 (inactive) | 0.0942 | -0.148 | 0.0836 | 1.19 | 1.37 | 1.29 | 0.495 | 1.02
CC(C)C[C@@H]1NC(=O)[C@@H]2C[C@H](C(=O)NCCCCCN)[C@H](c3cccc(OCCO)c3)N2C1=O | 1.02 | 0.425 (inactive) | 0.0992 | -0.17 | 0.813 | 1.03 | 1.16 | 0.839 | 0.0186 | 1.2
COc1cc2c(cc1OC)CN(C(=O)[C@H]1[C@@H]3C(=O)O[C@@H](c4ccccc4)[C@@H](c4ccccc4)N3[C@@H](c3ccc(O)cc3)[C@]13C(=O)Nc1ccc(C#CC4=CCCCC4)cc13)CC2 | 0.672 | 0.721 (inactive) | 0.533 | -0.0411 | 0.561 | 1.74 | 0.969 | 1.31 | 0.575 | 1.14
COc1cc2c(cc1O)C=[N+](Cc1cccc(OC(F)(F)F)c1)CC2 | 0.828 | 0.0714 (inactive) | -0.0879 | -0.172 | 0.61 | -0.784 | 0.173 | -0.933 | 0.156 | -0.27
CN(C)CCCC[C@@H]1NC(=O)[C@H]2C[C@@H](C(=O)NCCCCCNC(=O)CS)[C@@H](c3cccc(OCCO)c3)N2C1=O | 0.816 | -0.114 (inactive) | -0.239 | -0.175 | 0.661 | 1.67 | 0.0827 | 1.03 | 0.651 | 0.612
C#CCN(CC1=CCCCC1)[C@H](c1ccccc1Br)[C@@H](O)Cc1ccccc1 | 0.306 | -0.356 (inactive) | -0.344 | -0.177 | 0.345 | 0.545 | 0.0773 | 0.516 | -0.882 | -0.679
CC(C)N1C(=O)[C@@]2(Cc3ccccc31)c1ccccc1C(=O)N(C1CCCCC1)[C@H]2c1ccc(CO)cc1 | -0.352 | -0.0662 (inactive) | 0.0196 | -0.174 | 0.156 | 1.59 | 0.779 | 0.819 | 0.78 | 0.842
O=C1[C@H]2C=C(Br)[C@H](C[C@@H]2c2ccccc2)[C@@]12CO2 | -0.6 | 1.22 (inactive) | 0.11 | -0.0817 | 0.183 | -0.0697 | -0.187 | 0.383 | 0.945 | -0.0479
O=C1NC(=O)C2C1C=CC(C(O)c1ccccc1)N2Nc1ccc(Cl)cc1Cl (stereo not given) | 0.885 | -0.199 (inactive) | 0.405 | -0.0974 | 0.574 | 3.18 | 1.23 | 1.33 | -0.238 | 1.1
CC(C)C[C@@H]1NC(=O)[C@H]2C[C@@H](C(=O)NCCCCCCN(C)C)[C@@H](c3ccc(O)cc3)N2C1=O | -0.581 | 0.531 (inactive) | 0.0293 | -0.112 | 0.479 | 2.03 | 0.588 | 1.32 | 1.29 | 1.17
COCCOC(=O)N1C(=O)[C@@]2(c3cc(C#Cc4ccc(OC)cc4)ccc31)[C@H](C(=O)N1CCCCCCC1)[C@H]1C(=O)O[C@H](c3ccccc3)[C@H](c3ccccc3)N1[C@@H]2c1ccc(OCCO)cc1 | -1.25 | 3.51 (inactive) | 0.872 | 0.711 | 0.712 | 1.49 | 0.913 | 1.3 | 1.48 | 0.987
C=CC[C@]1(C(=O)NCCCOC)N=C(c2ccc(OCCCO)cc2)O[C@H]1c1ccccc1N=[N+]=[N-] | 0.958 | 0.484 (inactive) | 0.205 | 0.0494 | 0.726 | 3.06 | 0.397 | 1.31 | -0.0877 | 0.982
COC(=O)[C@@]1(Cc2ccc(OC)cc2)[C@H]2c3cc(C(=O)N4CCCC4)n(Cc4ccccc4)c3C[C@H]2CN1C(=O)c1ccccc1 | 1.05 | 0.401 (inactive) | 1.75 | 1.06 | 0.791 | 3.09 | 0.399 | 0.846 | -0.401 | 1.08
C=C(COC)/C(=C/C[C@@H](OC(C)=O)c1ccc(CO)o1)c1cnc2ccccc2c1 | 0.555 | 0.319 (inactive) | 0.25 | 0.0616 | 0.944 | 0.229 | 0.846 | 1.29 | 1.39 | 1.2
